Assay results from the supplement of paper PMC10037445.
± gives the standard deviation of the averaged measurements. In all, about 2,900 compounds were measured (“NF-kB SEAP reporter activity, fold change vs agonist alone”: median about 0.99, highest 2% from about 2.6 on). The sample as a whole holds a higher share of the highest values than the screen did.

Experiments:
RAW-Dual [1] = assay: NF-kB SEAP reporter activity, fold change vs agonist alone; higher = enhanced NF-kB activity
Summary of the method: (§1)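 RAW-Dual macrophages were seeded in DMEM at 50,000 cells/well in 384-well plates, given 50 nL of library stock by pin tool, and given a PRR agonist 1 h later. Plates were held at 37 °C, 5% CO2 for 20 hours, after which supernatant was read for IRF by QuantiLuc luminescence and for NF-κB by QuantiBlue absorbance at 620 nm. Reporter activity is expressed as fold change over wells that received agonist alone. A well was called cytotoxic when IncuCyte confluency fell below 70% of agonist controls in both mask sets.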

RAW-Dual [2] = assay: NF-kB SEAP reporter activity, fold change vs agonist alone; cytotoxicity flag (confluency mask): not cytotoxic; higher = enhanced NF-kB activity
Summary of the method: as §1

RAW-Dual [3] = assay: NF-kB SEAP reporter activity, fold change vs agonist alone; cytotoxicity flag (confluency mask): cytotoxic (confluency <70% of control); higher = enhanced NF-kB activity
Summary of the method: as §1

[4] = library stock concentration (final ~1000-fold dilution): 10 mM, cytotoxicity flag (confluency mask): not cytotoxic, agonist: Imiquimod (TLR7) […]
[5] = library stock concentration (final ~1000-fold dilution): 10 mM, cytotoxicity flag (confluency mask): not cytotoxic, agonist: MPLA (TLR4) […]
[6] = agonist: ODN 1826 (TLR9) 0.5 ug/mL
[7] = agonist: Pam2CSK4 (TLR2/6) 0.1 ug/mL
[8] = agonist: Pam3CSK4 (TLR2/1) 0.1 ug/mL
[9] = library stock concentration (final ~1000-fold dilution): 10 mM, cytotoxicity flag (confluency mask): cytotoxic (confluency <70% of control), agonist: Imiquimod (TLR7) […]
[10] = library stock concentration (final ~1000-fold dilution): 10 mM, cytotoxicity flag (confluency mask): cytotoxic (confluency <70% of control), agonist: MPLA (TLR4) […]

Compound: O=c1cc(-c2cccc3c2Sc2ccccc2S3)oc(N2CCOCC2)c1
- NF-kB SEAP reporter activity (RAW-Dual [1]; [4]): 1.04
- NF-kB SEAP reporter activity (RAW-Dual [1]; [5]): 2.17

Compound: CNC(=O)C(Cc1c[nH]c2ccccc12)NC(=O)C(CC(=O)NO)CC(C)C (stereo not drawn)
- NF-kB SEAP reporter activity (RAW-Dual [1]; [4]): 1.04
- NF-kB SEAP reporter activity (RAW-Dual [1]; [5]): 1.23

Compound: CNC(=O)C(Cc1c[nH]c2ccccc12)NC(=O)C(CC(=O)NO)CC(C)C (stereo not drawn) (library stock concentration (final ~1000-fold dilution): 10 mM)
- NF-kB SEAP reporter activity (RAW-Dual [2]; agonist: LPS (TLR4) 0.1 ug/mL): 0.932
- NF-kB SEAP reporter activity (RAW-Dual [2]; [6]): 0.999
- NF-kB SEAP reporter activity (RAW-Dual [2]; [7]): 1.03
- NF-kB SEAP reporter activity (RAW-Dual [2]; [8]): 1.01

Compound: CN1C2CCCC1CC(NC(=O)c1nn(C)c3ccccc13)C2.Cl (stereo not drawn)
- NF-kB SEAP reporter activity (RAW-Dual [1]; library stock concentration (final ~1000-fold dilution): 10 mM water, cytotoxicity flag (confluency mask): not cytotoxic, agonist: Imiquimod (TLR7) […]): 0.874
- NF-kB SEAP reporter activity (RAW-Dual [1]; library stock concentration (final ~1000-fold dilution): 10 mM water, cytotoxicity flag (confluency mask): not cytotoxic, agonist: MPLA (TLR4) […]): 1

Compound: CN1C2CCCC1CC(NC(=O)c1nn(C)c3ccccc13)C2.Cl (stereo not drawn) (library stock concentration (final ~1000-fold dilution): 10 mM water)
- NF-kB SEAP reporter activity (RAW-Dual [2]; agonist: LPS (TLR4) 0.1 ug/mL): 1.2
- NF-kB SEAP reporter activity (RAW-Dual [2]; [6]): 1.06
- NF-kB SEAP reporter activity (RAW-Dual [2]; [7]): 1.04
- NF-kB SEAP reporter activity (RAW-Dual [2]; [8]): 1.11

Compound: CC1(C)CCC2(NC(=O)C(C)(F)F)CCC3(C)C(C(=O)C=C4C5(C)C=C(C#N)C(=O)C(C)(C)C5CCC43C)C2C1 (stereo not drawn) (library stock concentration (final ~1000-fold dilution): 10 mM)
- NF-kB SEAP reporter activity (RAW-Dual [3]; agonist: LPS (TLR4) 0.1 ug/mL): 0.358 ± 0.053
- NF-kB SEAP reporter activity (RAW-Dual [3]; [6]): 0.173 ± 0.0087
- NF-kB SEAP reporter activity (RAW-Dual [3]; [7]): 0.0759 ± 0.018
- NF-kB SEAP reporter activity (RAW-Dual [3]; [8]): 0.163 ± 0.0017

Compound: CC1(C)CCC2(NC(=O)C(C)(F)F)CCC3(C)C(C(=O)C=C4C5(C)C=C(C#N)C(=O)C(C)(C)C5CCC43C)C2C1 (stereo not drawn)
- NF-kB SEAP reporter activity (RAW-Dual [1]; [9]): 0.14 ± 0.006
- NF-kB SEAP reporter activity (RAW-Dual [1]; [10]): 0.254 ± 0.0072

Compound: C=CC(C)(/C=C/c1ccc(O)cc1)CCC=C(C)C (stereo not drawn) (library stock concentration (final ~1000-fold dilution): 10 mM)
- NF-kB SEAP reporter activity (RAW-Dual [2]; agonist: LPS (TLR4) 0.1 ug/mL): 0.878
- NF-kB SEAP reporter activity (RAW-Dual [2]; [6]): 1.02
- NF-kB SEAP reporter activity (RAW-Dual [2]; [7]): 0.934
- NF-kB SEAP reporter activity (RAW-Dual [2]; [8]): 1.16

Compound: C=CC(C)(/C=C/c1ccc(O)cc1)CCC=C(C)C (stereo not drawn)
- NF-kB SEAP reporter activity (RAW-Dual [1]; [4]): 1.1
- NF-kB SEAP reporter activity (RAW-Dual [1]; [5]): 1.12

Compound: C=CCNC1=C2CC(C)CC(OC)C(O)C(C)/C=C(\C)C(OC(N)=O)C(OC)/C=C\C=C(/C)C(=O)NC(=CC1=O)C2=O (stereo not drawn)
- NF-kB SEAP reporter activity (RAW-Dual [1]; [9]): 0.313
- NF-kB SEAP reporter activity (RAW-Dual [1]; [10]): 0.516

Compound: C=CCNC1=C2CC(C)CC(OC)C(O)C(C)/C=C(\C)C(OC(N)=O)C(OC)/C=C\C=C(/C)C(=O)NC(=CC1=O)C2=O (stereo not drawn) (library stock concentration (final ~1000-fold dilution): 10 mM)
- NF-kB SEAP reporter activity (RAW-Dual [3]; agonist: LPS (TLR4) 0.1 ug/mL): 0.289
- NF-kB SEAP reporter activity (RAW-Dual [3]; [6]): 0.221
- NF-kB SEAP reporter activity (RAW-Dual [3]; [7]): 0.0862
- NF-kB SEAP reporter activity (RAW-Dual [3]; [8]): 0.182

Compound: CN(C)CCCn1cc(C2=C(c3c[nH]c4ccccc34)C(=O)NC2=O)c2ccccc21
- NF-kB SEAP reporter activity (RAW-Dual [1]; [9]): 1.13
- NF-kB SEAP reporter activity (RAW-Dual [1]; [10]): 1.59

Compound: COc1ccc2c(c1)c(C1=C(c3c[nH]c4ccccc34)C(=O)NC1=O)cn2CCCN(C)C (library stock concentration (final ~1000-fold dilution): 10 mM)
- NF-kB SEAP reporter activity (RAW-Dual [3]; agonist: LPS (TLR4) 0.1 ug/mL): 1.23
- NF-kB SEAP reporter activity (RAW-Dual [3]; [6]): 0.346
- NF-kB SEAP reporter activity (RAW-Dual [3]; [7]): 1.25
- NF-kB SEAP reporter activity (RAW-Dual [3]; [8]): 1.82

Compound: CN1CCN(c2nc(C3=C(c4c[nH]c5ccccc45)C(=O)NC3=O)c3ccccc3n2)CC1 (library stock concentration (final ~1000-fold dilution): 10 mM)
- NF-kB SEAP reporter activity (RAW-Dual [3]; agonist: LPS (TLR4) 0.1 ug/mL): 2.03
- NF-kB SEAP reporter activity (RAW-Dual [3]; [6]): 1.29
- NF-kB SEAP reporter activity (RAW-Dual [3]; [7]): 1.84
- NF-kB SEAP reporter activity (RAW-Dual [3]; [8]): 3.14

Compound: CN1CCN(c2nc(C3=C(c4c[nH]c5ccccc45)C(=O)NC3=O)c3ccccc3n2)CC1
- NF-kB SEAP reporter activity (RAW-Dual [1]; [9]): 2.99
- NF-kB SEAP reporter activity (RAW-Dual [1]; [10]): 2.19

Compound: CN(C)CCCn1cc(C2=C(c3c[nH]c4ccccc34)C(=O)NC2=O)c2ccccc21 (library stock concentration (final ~1000-fold dilution): 10 mM)
- NF-kB SEAP reporter activity (RAW-Dual [3]; agonist: LPS (TLR4) 0.1 ug/mL): 0.346
- NF-kB SEAP reporter activity (RAW-Dual [3]; [6]): 0.491
- NF-kB SEAP reporter activity (RAW-Dual [3]; [7]): 0.833
- NF-kB SEAP reporter activity (RAW-Dual [3]; [8]): 0.564

Compound: COc1ccc2c(c1)c(C1=C(c3c[nH]c4ccccc34)C(=O)NC1=O)cn2CCCN(C)C
- NF-kB SEAP reporter activity (RAW-Dual [1]; [9]): 2.44
- NF-kB SEAP reporter activity (RAW-Dual [1]; [10]): 1.71

Compound: Cc1ncc(NC(=O)c2cccc(C(F)(F)F)c2)cc1-c1cnc(OC2CCOCC2)c(N2CCOCC2)c1 (library stock concentration (final ~1000-fold dilution): 10 mM)
- NF-kB SEAP reporter activity (RAW-Dual [2]; agonist: LPS (TLR4) 0.1 ug/mL): 1.31
- NF-kB SEAP reporter activity (RAW-Dual [2]; [6]): 0.938
- NF-kB SEAP reporter activity (RAW-Dual [2]; [7]): 0.495
- NF-kB SEAP reporter activity (RAW-Dual [2]; [8]): 0.711

Compound: Cc1ncc(NC(=O)c2cccc(C(F)(F)F)c2)cc1-c1cnc(OC2CCOCC2)c(N2CCOCC2)c1
- NF-kB SEAP reporter activity (RAW-Dual [1]; [4]): 0.898
- NF-kB SEAP reporter activity (RAW-Dual [1]; [5]): 1.04

Compound: Cc1cc(C)c2c(c1)C(N(Cc1cc(C(F)(F)F)cc(C(F)(F)F)c1)c1nnn(C)n1)CCCN2CC1CCC(C(=O)O)CC1 (stereo not drawn)
- NF-kB SEAP reporter activity (RAW-Dual [1]; [4]): 0.911
- NF-kB SEAP reporter activity (RAW-Dual [1]; [5]): 1.14

Compound: Cc1cc(C)c2c(c1)C(N(Cc1cc(C(F)(F)F)cc(C(F)(F)F)c1)c1nnn(C)n1)CCCN2CC1CCC(C(=O)O)CC1 (stereo not drawn) (library stock concentration (final ~1000-fold dilution): 10 mM)
- NF-kB SEAP reporter activity (RAW-Dual [2]; agonist: LPS (TLR4) 0.1 ug/mL): 0.632
- NF-kB SEAP reporter activity (RAW-Dual [2]; [6]): 0.635
- NF-kB SEAP reporter activity (RAW-Dual [2]; [7]): 0.484
- NF-kB SEAP reporter activity (RAW-Dual [2]; [8]): 0.444

Compound: CC(C)CC(NC(=O)C(NC(=O)c1cccc(-c2ccccc2)n1)C(C)O)B(O)O (stereo not drawn)
- NF-kB SEAP reporter activity (RAW-Dual [1]; [4]): 2.29
- NF-kB SEAP reporter activity (RAW-Dual [1]; [5]): 0.997

Compound: CC(C)CC(NC(=O)C(NC(=O)c1cccc(-c2ccccc2)n1)C(C)O)B(O)O (stereo not drawn) (library stock concentration (final ~1000-fold dilution): 10 mM)
- NF-kB SEAP reporter activity (RAW-Dual [2]; agonist: LPS (TLR4) 0.1 ug/mL): 0.629
- NF-kB SEAP reporter activity (RAW-Dual [2]; [6]): 1.53
- NF-kB SEAP reporter activity (RAW-Dual [2]; [7]): 0.976
- NF-kB SEAP reporter activity (RAW-Dual [2]; [8]): 0.594
